Rows were chosen to be rich in hits. Some 11% of all compounds tested hit in one or more screens of this group.
PNC assembly inh – High Content Assay for Compounds that inhibit the Assembly of the Perinucleolar Compartment. PC3M PTB-GFP, PNC prevalence imaging, 16 h; stronger effect = lower value. activity change (PNC), negative = inhibition, % at 10 µM. actives 3.1% (n = 140,000);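 active = readout at or below -70, meaning at least 70% loss of cells showing the perinucleolar compartment, a nuclear body marking cancer cells; inconclusive = readout between -30 and a set limit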
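Read-out is percentage of cells bearing a perinucleolar compartment, from automated 20x imaging of fixed, Hoechst-stained PC3M PTB-GFP cells. Cells were seeded 4 h, then exposed 16 h to compound (23 nl of library stock) in duplicate plates.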
JMJD2E inh – qHTS Assay for Inhibitors of Human Jumonji Domain Containing 2E (JMJD2E); Lysine-specific demethylase 4E (Homo sapiens), B2RXH2; JMJD2E catalytic domain, FDH-coupled NADH fluorescence (FDH is formaldehyde dehydrogenase); Potency, µM (top dose mostly 57.1 µM), usual class: inhibitors; actives 1.6% (n = 230,000); note: nearly all actives have a fitted effect of over 50% in size
HPGD block – qHTS Assay for Inhibitors of HPGD (15-Hydroxyprostaglandin Dehydrogenase) | 15-hydroxyprostaglandin dehydrogenase [NAD(+)] (Homo sapiens), P15428 | purified HPGD, NADH fluorescence kinetic, PGE2 substrate | Potency, µM, hits mostly inhibitors | actives 4.3% (n = 150,000) | AID 894, 2007
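20 nM HPGD preincubated 15 min at room temperature with compound in 50 mM Tris-HCl pH 8, 0.01% Tween 20. Started with 1 mM NAD+ and 30 uM prostaglandin E2; NADH fluorescence (360/450 nm) read 5 times over 30-s intervals, last minus first.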
ALDH1A1 inh – qHTS Assay for Inhibitors of Aldehyde Dehydrogenase 1 (ALDH1A1). Purified ALDH1A1, NADH fluorescence, propionaldehyde substrate. Potency, µM (top dose mostly 75.3 µM), usual class: inhibitors. actives 7.3% (n = 220,000). Aldehyde dehydrogenase 1A1 (Homo sapiens), P00352
Target sequence (P00352 whole entry, looked up): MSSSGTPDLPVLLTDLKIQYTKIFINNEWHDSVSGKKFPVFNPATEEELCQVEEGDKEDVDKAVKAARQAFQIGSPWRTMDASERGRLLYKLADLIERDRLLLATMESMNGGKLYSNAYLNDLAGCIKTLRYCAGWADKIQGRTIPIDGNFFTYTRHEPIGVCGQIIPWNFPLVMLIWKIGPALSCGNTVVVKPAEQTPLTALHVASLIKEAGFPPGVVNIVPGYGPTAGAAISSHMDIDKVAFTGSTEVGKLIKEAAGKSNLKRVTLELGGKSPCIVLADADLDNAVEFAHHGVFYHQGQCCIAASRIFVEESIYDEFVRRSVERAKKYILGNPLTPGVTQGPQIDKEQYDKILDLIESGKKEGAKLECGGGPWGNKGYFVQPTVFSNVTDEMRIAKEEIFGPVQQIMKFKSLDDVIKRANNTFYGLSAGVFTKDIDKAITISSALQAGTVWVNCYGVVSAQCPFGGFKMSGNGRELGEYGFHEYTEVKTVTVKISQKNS
Numbers stand for hits; n = inactive; u = inconclusive; x = not tested or not shown; [ ] = another dose, or the depositor's remark. Unless noted, calls come from the whole dose curve; as a rule, active = well fitted inhibition curve with a large enough effect (not every such curve was filed as active); inconclusive = small, poorly fitted or top-dose-only effect, or another doubt; inactive = no such curve, though single readings can be large or run the other way.

SMILES	PNC assembly inh	JMJD2E inh	HPGD block	ALDH1A1 inh
O=C(COC(=O)/C=C/c1cccs1)Nc1ccc2ccccc2c1	u	n	n	n
Cc1ccc(N=C2NC(=O)S/C2=C\c2ccco2)cc1	n	n	22µM	n
CC1CCN(CC(=O)Nc2ccccc2-c2ccccc2)CC1	n	n	n	u
COCCCn1c(SCC(=O)Nc2ccc(C(=O)OC)cc2)nc2ccccc2c1=O	-117	n	n	u
CC1=C(C(=O)N2CCOCC2)C(c2c(F)cccc2F)NC(=O)N1 (stereo unspecified)	x	n	x	n
O/N=C/c1cc(Br)cc(Br)c1OCc1ccccc1	n	n	14µM	n
O=C(NC(=S)NNC(=O)c1ccc(Cl)cc1Cl)c1cccnc1	u	n	u	24µM
Cc1ccc(NC(=O)CSC2=NN3CCCC(=O)N=C3S2)c(C)c1	x	n	x	u
CCCCc1ccc(NC(=O)CC(C)=O)cc1	-127	n	n	n
O=C1Nc2ccccc2C1=Nc1ccc(-c2nnc3n2CCCCC3)cc1	n	n	5µM	u
COC(=O)c1ccc(NC(=O)CSc2nccn2CCc2ccccc2)cc1	n	n	n	20µM
Cc1onc(-c2c(Cl)cccc2Cl)c1C(=O)NCCc1ccc(S(N)(=O)=O)cc1	n	n	31.6µM	n
CCc1ccc(C(=O)NNc2ccc(C)c(Cl)c2)cc1	x	n	x	x
Cc1ccc(NCC(=O)c2ccccc2)cc1Cl	n	n	n	20µM
CC(=O)NC(Cc1ccc(C(C)C)cc1)C(=O)NC1CCN(c2nc(C)cc(C)n2)CC1 (stereo unspecified)	n	n	n	u
COc1ccc(C(=O)OC(C(=O)c2ccc(C)cc2)c2ccccc2)cc1 (stereo unspecified)	n	n	n	n
O=C(O)COc1ccccc1C1C2C(=O)N(c3ccccc3)C(=O)C2ON1c1ccccc1 (stereo unspecified)	n	n	n	25µM
O=C(Cn1cnc2c(nnn2-c2ccc(F)cc2)c1=O)N1CCCc2ccccc21	n	n	n	28µM
Cc1ccc(C(=O)Nc2cccnc2Oc2ccc(Cl)cc2)cc1	x	u	x	n
COc1ccccc1N(C(=O)CN1C(=O)c2ccccc2S1(=O)=O)C(C(=O)NCC1CCCO1)c1ccc(F)cc1 (stereo unspecified)	n	n	n	u
O=C(c1csnn1)N1CCC2(CCCN(Cc3cc(C(F)(F)F)cc(C(F)(F)F)c3)C2)CC1	x	x	n	n
CC(=O)NC(Cc1ccccc1)C(=O)N1CCN(C(=O)c2ccco2)CC1 (stereo unspecified)	n	n	n	10µM
COc1ccc(NC(=O)N2CCc3nc(COc4ccccc4)c4c(c3C2)CO[C@@H](C)C4)cc1	x	n[11.4 µM]	n	n[13.5 µM]
O=Cc1ccc(OC(=O)c2cc(Cl)nc3ccccc23)cc1	n	n	n	14µM
CCCCC(=O)Nc1ccc(C(=O)N2CCCC(C(=O)OCC)C2)cc1 (stereo unspecified)	n	n	14µM	u
SMILES	PNC assembly inh	JMJD2E inh	HPGD block	ALDH1A1 inh
COc1cccc(Cn2c(=O)cnc3cnc(Oc4ccccc4)nc32)c1	x	x	x	n
Cc1cccc(Oc2nc3c(c(=O)n(C)c(=O)n3C)n2C)c1	x	n	x	n
O=C(Cn1nnc(-c2ccccc2NC(=O)c2ccccc2F)n1)NC1CCCC1	x	u	x	n
COc1cc(C(=O)OC2CC[C@]3(C)C4CCC5[C@]6(O)CC(O)[C@]7(O)C(CN8CC(C)CCC8[C@]7(C)O)[C@]6(O)C[C@@]53O[C@]24O)cc(OC)c1OC (stereo partly specified)	x	n	n	n
N#C/C(=C(/O)c1ccc(Cl)c([N+](=O)[O-])c1)c1nc2ccccc2[nH]1	x	n	x	n
Cc1ccc(S(=O)(=O)N=Nc2c(O)[nH]c3ccccc23)cc1	n	n	n	u
Nc1nc2ccccc2n1/N=C/c1ccc([N+](=O)[O-])s1	-83	n	n	n
CC1(C)CC(=O)C2=C(C1)OC1=C(C(=O)CC(C)(C)C1)C2c1ccc(O)c([N+](=O)[O-])c1	x	n	x	n
C/C(Cc1ccccc1)=N\NC(=O)CCCCCC(=O)N/N=C(\C)Cc1ccccc1	n	n	n	11µM
COc1ccc(C(CNC(=O)c2cncc(Br)c2)N(C)C)cc1 (stereo unspecified)	x	n	x	n
Cc1nnc(SCc2nnc(-c3ccccc3Br)o2)n1-c1ccccc1	n	n	n	n
Cc1oc(=O)c(NC(=O)c2cccc(Cl)c2)cc1C(=O)c1ccccc1	n	n	31.6µM	8.91µM
COCCSc1ccccc1C(=O)NCc1cccnc1	x	n	x	n
Nc1ccc(-c2ccc(Nc3cc(S(=O)(=O)O)c(N)c4c3C(=O)c3ccccc3C4=O)cc2)c(S(=O)(=O)O)c1	x	x	n	n[13.5 µM]
O=C(CSc1nc2[nH]ncc2c(=O)n1-c1ccccc1Br)NCc1ccccc1Cl	x	n	x	13µM

Assay outcomes (PubChem BioAssay)
